Experimental data published in PubChem BioAssay AID651813 (National Center for Advancing Translational Sciences (NCATS), 2012).
Screen size: about 2,100 compounds; about 1,100 (52%) were called active. Not shown: some 27% with an inconclusive outcome. Calls follow the shape of the dose curve; as a rule, active = well fitted inhibition curve with a large enough effect; inconclusive = small, poorly fitted or top-dose-only effect; inactive = no such curve, though single readings can be large or run the other way. So high a share suggests a set chosen from earlier hits. The list shows a part of the results.

Biological target: DNA dC->dU-editing enzyme APOBEC-3G (Homo sapiens) (UniProt Q9HC16)
Assay: qHTS for inhibitors of Vif-A3G interactions: Cherry picks counterscreen;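 also: hits raise yellow fluorescence by blocking Vif-driven A3G-eYFP degradation; nearly all actives have a fitted effect of over 70% in size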;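 as to max response: max response given as percent of control signal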
Conditions: HeLa A3G-eYFP + Vif (tagged APOBEC3G with the HIV-1 protein that degrades it), eYFP fluorescence, 24 h
Excerpt: The recent discovery and characterization of host restriction factors, which provide a potent defense to invading retroviruses, has provided new targets for antiviral drug development. APOBEC3G (A3G) and APOBEC3F (A3F) are potent cytidine deaminases that block HIV-1 replication; HIV-1 expresses the Vif protein, which counteracts A3G and A3F by binding to them and inducing their proteasomal degradation. The Vif-A3G and Vif-A3F interactions provide two potential targets for development of small molecules which can interfere with the ability of Vif to degrade A3G or A3F. […] To identify inhibitors that can interfere with Vif mediated degradation of A3G and A3F, we have developed Hela cell lines that stably express A3G or A3F tagged with eYFP at the C-terminal end (A3G-eYFP or A3F-eYFP, respectively) and Vif. In the absence of an inhibitor, Vif induces degradation of A3G-eYFP and A3F-eYFP, and the cells are not fluorescent. In the presence of an inhibitor, it is expected that Vif will be unable to degrade A3G-eYFP and/or A3F-eYFP, resulting in an increase in yellow fluorescence. In this counterscreen assay, Vif A3G was screened against the cherry picks ordered from the MLSMR. NIH Chemical Genomics Center [NCGC] NIH Molecular Libraries Probe Centers Network [MLPCN] MLPCN Grant: MH093245 Assay Submitter (PI): Vinay Pathak, National Cancer Institute
A3G-Vif cells were harvested from T225 flask and resuspended in phenol free OPTI-MEM medium with 5% FBS. Then 5 uL of 140,000 cells/mL resuspended cells was dispensed into each well of low base Aurora COC 1,536-well plates (black walled, clear bottom) using a Multidrop Combi dispenser. After overnight culture at 37 deg C with 5% CO2, a total of 23 nL of compounds at 5 selected concentrations from the NPC or positive control (2 mM stock of MG132) in DMSO was transferred to each well of the assay plate using a pintool (Kalypsys, San Diego, CA), and the plates were further incubated at 37 deg C with 5% CO2 for 24 hours. After that, the plates were measured on Acumen Explorer (TTP Lab Tech). The fluorescence was detected by 488 nm/Ex and […].
Potency is read from the fitted curve at half-maximal effect.

Sequence of DNA dC->dU-editing enzyme APOBEC-3G (Homo sapiens) (Q9HC16 whole entry, looked up): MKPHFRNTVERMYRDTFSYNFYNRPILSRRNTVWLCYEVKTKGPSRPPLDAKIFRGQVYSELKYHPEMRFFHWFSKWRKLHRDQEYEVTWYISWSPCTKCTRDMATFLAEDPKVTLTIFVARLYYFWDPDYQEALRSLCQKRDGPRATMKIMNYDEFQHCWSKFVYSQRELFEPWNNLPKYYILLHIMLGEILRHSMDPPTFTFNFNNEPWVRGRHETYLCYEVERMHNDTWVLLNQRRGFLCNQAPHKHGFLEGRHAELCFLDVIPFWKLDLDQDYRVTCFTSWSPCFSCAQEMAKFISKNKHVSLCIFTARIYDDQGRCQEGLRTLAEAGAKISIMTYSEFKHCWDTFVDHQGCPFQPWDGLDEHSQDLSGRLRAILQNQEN

Row | SMILES | Potency | max response
1 | C=CCn1c(O)c(C(C)=Nc2ccc(N(CC)CC)cc2)c(=O)[nH]c1=O | 9.94 µM (active) | 
2 | O=c1[nH]c(CN2CC=C(c3ccccc3)CC2)nc2scc(-c3ccccc3)c12 | 8.2 µM (active) | 
3 | COc1cc2c(cc1O)[C@@H]1Cc3ccc(OC)c(O)c3CN1CC2 | 12.5 µM (active) | 
4 | O=c1c2ccccc2nc(/C=C/c2ccc([N+](=O)[O-])o2)n1-c1ccc(O)cc1 | 8.86 µM (active) | 
5 | Cc1cccc(-n2c(O)c(/C=C/C=Nc3ccccc3)c(=O)[nH]c2=O)c1 |  | 59.1% (inactive)
6 | CC(C)c1ccc(N2C(=O)NC(=O)/C(=C/C=C/c3ccco3)C2=O)cc1 | 14 µM (active) | 
7 | Cc1cccc(-n2c(/C=C/c3c(C)[nH]c4ccccc34)nc3ccccc3c2=O)c1 | 18.4 µM (active) | 
8 | Cc1cccc(-n2c(/C=C/c3ccc([N+](=O)[O-])o3)nc3ccccc3c2=O)c1 | 5.17 µM (active) | 
9 | CN1C(=O)C(=Cc2ccc(N3CCOCC3)o2)C(=O)N(C)C1=O | 23.1 µM (active) | 
10 | CN1C(=O)/C(=C/c2ccc(N3CCCCCC3)o2)C(=O)NC1=S | 15.8 µM (active) | 
11 | Cc1ccccc1-n1c(/C=C/c2ccc(N(C)C)cc2)nc2ccccc2c1=O | 1.46 µM (active) | 
12 | Cc1c(Cl)cccc1NC(=O)c1oc2ccc(S(=O)(=O)N3CCC4(CC3)OCCO4)cc2c1C | 7.31 µM (active) | 
13 | O=c1nc(/C=C/c2ccc(Cl)cc2Cl)cc(C(F)(F)F)[nH]1 | 17.7 µM (active) | 
14 | Cc1cc(/C=C2\C(=O)NC(=O)N(c3ccc(Br)cc3)C2=O)c(C)n1C |  | 8.75% (inactive)
15 | COc1cccc(C2=CC(c3cc(Br)ccc3F)n3nnnc3N2)c1 (configuration not stated) | 1.84 µM (active) | 
16 | C=C1C(=O)OC2C1CCC(C)C1(O)C=CC(=O)C21C (configuration not stated) | 8.86 µM (active) | 
17 | Cc1ccc(CNC(=O)c2ccccc2NC(=O)c2nsc3ccccc23)cc1 | 23.1 µM (active) | 
18 | CC(=O)O[C@@]12CO[C@@H]1C[C@H](OC1OCC(O)C(O)C1O)[C@@]1(C)C(=O)[C@H](O)C3=C(C)[C@@H](OC(=O)[C@H](O)[C@@H](NC(=O)c4ccccc4)c4ccccc4)C[C@@](O)([C@@H](OC(=O)c4ccccc4)C12)C3(C)C (some centres not stated) | 1.25 µM (active) | 
19 | CCN(CC)c1ccc(/C=C2\C(=O)NC(=S)N(C)C2=O)o1 | 14 µM (active) | 

Row | SMILES | Potency | max response
20 | O=C1NC(=S)SC1=Cc1ccc(N(CCCl)CCCl)cc1 | 15.8 µM (active) | 
21 | O=C(Cc1ccccc1)c1ccccn1 | 12.5 µM (active) | 
22 | CN1/C(=C\C=C2C(=O)NC(=O)NC2=O)C(C)(C)c2ccccc21 | 2.91 µM (active) | 
23 | O=C1NC(=O)N(c2ccc3c(c2)OCO3)C(=O)/C1=C/c1ccc(N2CCCCC2)o1 | 23.1 µM (active) | 
24 | CC1=CC(=Cc2sc3ccccc3[n+]2C)C=C(C)O1 | 20.6 µM (active) | 
25 | COc1ccc(-c2ccc(OC)c(OC)c2OC)cc1 | 3.96 µM (active) | 
26 | Cc1cc(N(CCCl)CCCl)ccc1C=Cc1ccncn1 | 20.6 µM (active) | 
27 | CN(C)c1ccc(C(=O)c2ccc(N(C)C)cc2)cc1 | 1.58 µM (active) | 
28 | CCN(CC)c1ccc(/C=C2\C(=O)NC(=S)N(c3ccc(OC)cc3OC)C2=O)o1 | 18.4 µM (active) | 
29 | N#CC1=C(N)Oc2c(c(=O)sc3ccccc23)C1c1cccnc1 (configuration not stated) | 5.59 µM (active) | 
30 | O=C1NC(=O)N(c2ccc3c(c2)OCO3)C(=O)/C1=C\c1ccc(N2CCCCC2)o1 | 20.6 µM (active) | 
31 | CN1CCN(c2ccc(/C=C3\C(=O)NC(=S)N(c4cccc(Br)c4)C3=O)o2)CC1 | 16.4 µM (active) | 
32 | CCCCn1c(O)c(C(=O)/C=C/c2c[nH]c3ccccc23)c(=O)[nH]c1=O | 4.44 µM (active) | 
33 | CN1C(=O)/C(=C\c2ccc(N3CCCCC3)o2)C(=O)NC1=S | 17.7 µM (active) | 
34 | CCS(=O)(=O)N1N=C(c2cccc(NS(C)(=O)=O)c2)CC1c1ccccc1 (configuration not stated) | 20.6 µM (active) | 
35 | Nc1ccc2c3c(cccc13)-c1ccccc1-2 | 2.31 µM (active) | 
36 | Cc1cc(N2CCCC2)ccc1C=C(C#N)C#N | 11.6 µM (active) | 
37 | CCN(CC)c1ccc(C=C2C(=O)N(C)C(=S)N(C)C2=O)o1 | 6.27 µM (active) | 
38 | Cc1nn(Cc2ccccc2)c(C)c1C(=O)OCC(=O)Nc1ccccc1SCC#N | 15.8 µM (active) | 

Row | SMILES | Potency | max response
39 | O=Cc1c(C(=O)O)n(Cc2ccc(Cl)cc2)c2ccccc12 | 3.66 µM (active) | 
40 | NC(=Nc1ccccc1)NN=Cc1c[nH]c2ccccc12 | 2.23 µM (active) | 
41 | Cc1cccc(CN2CCCC(C(=O)c3cccc(OC(C)C)c3)C2)n1 (configuration not stated) |  | 2.93% (inactive)
42 | CC(=O)OC1C2(CC3N4C(=O)C5(CO)SSC4(CC31O)C(=O)N5C)OC(C)C(C)(C)C2=O (configuration not stated) | 12.5 µM (active) | 
43 | CCN1C(=O)/C(=C/c2ccc(N(CC)CC)cc2OC)C(=O)NC1=S | 18.4 µM (active) | 
44 | CC(=O)Nc1cccc(-c2ccnc3c2CC(C(=O)NCc2ccco2)O3)c1 (configuration not stated) | 6.27 µM (active) | 
45 | CCCCNC(=O)/C(C#N)=c1\s/c(=C\c2ccccc2OC(F)F)c(=O)n1CCCOC | 18.4 µM (active) | 
46 | CCN(CC)c1ccc(N=Cc2c(O)n(CCC3=CCCCC3)c(=O)[nH]c2=O)cc1 | 23.1 µM (active) | 
47 | COc1ccc(-n2c(/C=C/c3ccc(O)c(OC)c3)nc3ccccc3c2=O)cc1 | 23.1 µM (active) | 
48 | CN1C(=O)C(=Cc2ccc(N3CCOCC3)o2)C(=O)N(C)C1=S | 20.6 µM (active) | 
49 | COc1ccc(-n2cnc3cc(C(=O)N4CCC5(CC4)OCCO5)ccc32)cc1 | 9.94 µM (active) | 
50 | CCN(CC)c1ccc(N=Cc2c(O)n(Cc3ccccc3)c(=O)[nH]c2=O)cc1 | 13 µM (active) | 
51 | CN1C(=O)C(=Cc2ccc(N3CCCCC3)o2)C(=O)N(C)C1=S | 2.91 µM (active) | 
52 | COc1cc(C2C(C#N)=C(N)Oc3cc(O)ccc32)cc(OC)c1OC (configuration not stated) | 1.77 µM (active) | 
53 | ClCCN(CCCl)c1ccc(C=Cc2ccncn2)cc1 |  | -8.89% (inactive)
54 | COc1ccc2nc(NC(=O)c3nc(S(=O)(=O)Cc4cccc(C)c4)ncc3Cl)sc2c1 |  | 58.8% (inactive)
55 | CCN(CC)c1ccc2c(cc1=O)[C@@H](NC)CCc1cc(OC)c(OC)c(OC)c1-2 | 2.5 µM (active) | 
56 | CC(C)c1ccc(N2C(=O)NC(=O)/C(=C\C=C\c3ccco3)C2=O)cc1 | 14 µM (active) | 
57 | Cc1ccccc1-n1c(O)c(/C=C/C=Nc2ccccc2)c(=O)[nH]c1=O |  | 55.1% (inactive)
